Reference: PubChem BioAssay AID1159580 (chemical genetic matrix, 2015)
Several values for one entry are separate records, joined by “and”; a condition that tells them apart may be missing. Identical values can stand only once. Hit rate of the full screen: of about 5,500 compounds, about 2,000 (36%) were called active. Another 18% or so got no clear call; they are omitted. Rule as the data show it: active = normalized growth mostly below about 0.91 (no sharp cut-off); inconclusive = no clear call, values can overlap the other calls; inactive = mostly above about 0.92. This is one part of the list.

Test: chemical genetic growth profiling, strain panel (AID 1159580);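 also: tested at 20 µM; growth read once vehicle control cultures reached saturation at 30 °C; 1 = growth at the plate median or of vehicle wells; lower values mean less growth of the strain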
Settings: S. cerevisiae deletion strains, growth OD

Measured: normalized growth

CCOC(=O)c1ccc(N)cc1
inactive: locus YAL021C, strain ccr4, stronger effect = lower value 1.03 | locus YAL026C, strain drs2, stronger effect = lower value 1 | locus YAL030W, strain snc1, stronger effect = lower value 1.01 | locus YBL061C, strain skt5, stronger effect = lower value 0.999 | locus YBR009C, strain hhf1, stronger effect = lower value 0.98 | locus YBR021W, strain FUR4, stronger effect = lower value 0.998 | locus YBR023C, strain chs3, stronger effect = lower value 1.03 | locus YBR171W, strain sec66, stronger effect = lower value 1.03 | locus YBR229C, strain ROT2, stronger effect = lower value 0.999 | locus YBR231C, strain swc5, stronger effect = lower value 1 | locus YBR279W, strain paf1, stronger effect = lower value 1 | locus YCL011C, strain gbp2, stronger effect = lower value 0.987 | locus YCL016C, strain dcc1, stronger effect = lower value 1.01 | locus YCL029C, strain bik1, stronger effect = lower value 0.993 | locus YCL061C, strain MRC1, stronger effect = lower value 1.01 | locus YCL069W, strain vba3, stronger effect = lower value 0.993 | locus YCR088W, strain abp1, stronger effect = lower value 1.01 | locus YDL005C, strain med2, stronger effect = lower value 1.01 | locus YDL035C, strain GPR1, stronger effect = lower value 1.01 | locus YDL040C, strain nat1, stronger effect = lower value 1.01 | locus YDL074C, strain BRE1, stronger effect = lower value 0.994 | locus YDL101C, strain DUN1, stronger effect = lower value 0.993 | locus YDL185W, strain tfp1, stronger effect = lower value 0.994 | locus YDL192W, strain arf1, stronger effect = lower value 1.01 | locus YDR001C, strain nth1, stronger effect = lower value 0.999 | locus YDR069C, strain doa4, stronger effect = lower value 1.04 | locus YDR101C, strain arx1, stronger effect = lower value 1.01 | locus YDR137W, strain rgp1, stronger effect = lower value 1.01 | locus YDR150W, strain NUM1, stronger effect = lower value 0.993 | locus YDR159W, strain sac3, stronger effect = lower value 1 | locus YDR162C, strain NBP2, stronger effect = lower value 0.999 | locus YDR195W, strain ref2 1.09 | locus YDR297W, strain sur2, stronger effect = lower value 1.01 | locus YDR318W, strain mcm21, stronger effect = lower value 0.994 | locus YDR334W, strain swr1, stronger effect = lower value 1.02 | locus YDR335W, strain msn5, stronger effect = lower value 1.02 | locus YDR388W, stronger effect = lower value 0.989 | locus YDR392W, strain spt3, stronger effect = lower value 0.941 | locus YDR502C, strain sam2, stronger effect = lower value 0.987 | locus YEL003W, strain gim4, stronger effect = lower value 1.02 | locus YEL037C, strain rad23, stronger effect = lower value 1.01 | locus YEL061C, strain CIN8 (second series), stronger effect = lower value 1.04 | locus YEL061C, strain CIN8, stronger effect = lower value 1.01 | locus YER015W, strain faa2, stronger effect = lower value 1.01 | locus YER016W, strain bim1, stronger effect = lower value 0.972 | locus YER110C, stronger effect = lower value 0.995 | locus YER111C, strain swi4, stronger effect = lower value 1 | locus YER155C, strain BEM2 (second series), stronger effect = lower value 0.952 | locus YER155C, strain BEM2, stronger effect = lower value 1.01 | locus YER167W, strain BCK2, stronger effect = lower value 1 | locus YFR010W, strain ubp6, stronger effect = lower value 1.02 | locus YGL078C, strain dbp3, stronger effect = lower value 0.996 | locus YGL086W, strain mad1, stronger effect = lower value 0.993 | locus YGL167C, strain pmr1, stronger effect = lower value 1.03 | locus YGL173C, strain kem1, stronger effect = lower value 0.998 | locus YGL227W, strain vid30, stronger effect = lower value 1.02 | locus YGL240W, strain doc1, stronger effect = lower value 0.996 | locus YGL248W, strain PDE1, stronger effect = lower value 0.997 | locus YGL253W, strain hxk2, stronger effect = lower value 1.01 | locus YGR135W, strain pre9, stronger effect = lower value 0.99 | locus YGR252W, strain gcn5, stronger effect = lower value 0.959 | locus YHR013C, strain ard1, stronger effect = lower value 1.04 | locus YHR027C, strain rpn1, stronger effect = lower value 1.01 | locus YHR030C, strain SLT2, stronger effect = lower value 1.01 and 1.02 | locus YHR079C, strain IRE1 (second series), stronger effect = lower value 0.994 | locus YHR079C, strain IRE1, stronger effect = lower value 0.993 | locus YHR094C, strain hxt1, stronger effect = lower value 0.984 | locus YHR129C, strain ARP1, stronger effect = lower value 1 | locus YHR142W, strain chs7, stronger effect = lower value 0.963 | locus YHR200W, strain rpn10, stronger effect = lower value 0.989 | locus YIL066C, strain RNR3, stronger effect = lower value 1.02 | locus YIL073C, strain SPO22, stronger effect = lower value 0.943 | locus YIL125W, strain kgd1, stronger effect = lower value 0.991 | locus YIR030C, strain dcg1, stronger effect = lower value 0.997 | locus YJL092W, strain hpr5, stronger effect = lower value 1.02 | locus YJL095W, strain BCK1 (second series), stronger effect = lower value 1.01 | locus YJL095W, strain BCK1, stronger effect = lower value 0.995 and 0.999 | locus YJL115W, strain asf1, stronger effect = lower value 1.02 | locus YJL129C, strain trk1, stronger effect = lower value 1.04 | locus YJL134W, strain LCB3, stronger effect = lower value 1 | locus YJL154C, strain vps35, stronger effect = lower value 1.01 | locus YJL164C, strain tpk1, stronger effect = lower value 0.982 | locus YJL166W, strain qcr8, stronger effect = lower value 1.01 | locus YJL168C, strain set2, stronger effect = lower value 0.992 | locus YJL187C, strain SWE1 (second series), stronger effect = lower value 0.985 | locus YJR043C, strain POL32, stronger effect = lower value 1.02 | locus YJR066W, strain TOR1, stronger effect = lower value 0.966 | locus YKL009W, strain mrt4, stronger effect = lower value 0.976 | locus YKL068W, stronger effect = lower value 0.993 | locus YKL085W, strain MDH1 (second series), stronger effect = lower value 0.996 | locus YKL085W, strain MDH1, stronger effect = lower value 0.996 | locus YKL160W, strain elf1, stronger effect = lower value 1.02 | locus YKL190W, strain CNB1, stronger effect = lower value 0.988 | locus YKR001C, strain vps1, stronger effect = lower value 0.987 | locus YKR091W, strain srl3, stronger effect = lower value 1.01 | locus YLL001W, strain dnm1, stronger effect = lower value 1.01 | locus YLL026W, stronger effect = lower value 1.02 | locus YLL041C, strain sdh2, stronger effect = lower value 1.02 | locus YLR027C, strain aat2, stronger effect = lower value 1 | locus YLR039C, strain RIC1, stronger effect = lower value 1.01 | locus YLR058C, strain SHM2, stronger effect = lower value 0.999 | locus YLR102C, strain apc9, stronger effect = lower value 0.989 | locus YLR113W, strain HOG1, stronger effect = lower value 0.979 | locus YLR221C, strain rsa3, stronger effect = lower value 1.01 | locus YLR258W, strain gsy2, stronger effect = lower value 0.998 | locus YLR262C, strain YPT6 (second series), stronger effect = lower value 1.03 | locus YLR262C, strain YPT6, stronger effect = lower value 0.988 | locus YLR268W, strain sec22, stronger effect = lower value 0.991 | locus YLR320W, strain mms22, stronger effect = lower value 0.978 | locus YLR330W, strain CHS5, stronger effect = lower value 1.01 | locus YLR342W, strain FKS1 (second series), stronger effect = lower value 1.03 | locus YLR342W, strain FKS1, stronger effect = lower value 1 | locus YLR357W, strain rsc2, stronger effect = lower value 1.05 | locus YLR370C, strain arc18, stronger effect = lower value 1.01 | locus YLR371W, strain rom2, stronger effect = lower value 0.994 | locus YLR384C, strain iki3, stronger effect = lower value 1.02 | locus YLR418C, strain cdc73, stronger effect = lower value 0.988 | locus YML016C, strain PPZ1, stronger effect = lower value 1 | locus YML032C, strain rad52, stronger effect = lower value 0.995 | locus YML120C, strain ndi1, stronger effect = lower value 1.02 | locus YML124C, strain tub3, stronger effect = lower value 0.992 | locus YMR058W, strain fet3, stronger effect = lower value 1.03 | locus YMR078C, strain ctf18, stronger effect = lower value 0.998 | locus YMR125W, strain sto1, stronger effect = lower value 1.01 | locus YMR129W, stronger effect = lower value 1.01 | locus YMR205C, strain PFK2, stronger effect = lower value 1.01 | locus YMR223W, strain ubp8, stronger effect = lower value 0.997 | locus YMR231W, strain pep5, stronger effect = lower value 1.01 | locus YMR263W, strain SAP30, stronger effect = lower value 1 | locus YMR307W, strain GAS1, stronger effect = lower value 1.09 | locus YNL067W, strain RPL9B, stronger effect = lower value 0.975 | locus YNL071W, strain lat1, stronger effect = lower value 0.983 | locus YNL183C, strain NPR1, stronger effect = lower value 0.949 | locus YNL209W, strain ssb2, stronger effect = lower value 0.993 | locus YNL233W, strain BNI4, stronger effect = lower value 1.01 | locus YNL248C, strain rpa49, stronger effect = lower value 1 | locus YNL250W, strain rad50, stronger effect = lower value 0.983 | locus YNL271C, strain bni1, stronger effect = lower value 0.993 | locus YNL298W, strain CLA4, stronger effect = lower value 1.01 | locus YNL307C, strain MCK1, stronger effect = lower value 0.986 | locus YNL322C, strain KRE1 (second series), stronger effect = lower value 1.01 | locus YNR049C, strain mso1, stronger effect = lower value 1.02 | locus YNR052C, strain pop2, stronger effect = lower value 0.987 | locus YOL006C, strain TOP1, stronger effect = lower value 1.03 | locus YOL012C, strain htz1 0.986 | locus YOL147C, strain pex11, stronger effect = lower value 0.993 | locus YOR001W, strain rrp6, stronger effect = lower value 1.02 | locus YOR061W, strain CKA2, stronger effect = lower value 0.996 | locus YOR069W, strain VPS5, stronger effect = lower value 0.998 | locus YOR070C, strain gyp1, stronger effect = lower value 0.989 | locus YOR080W, strain dia2, stronger effect = lower value 1.03 | locus YOR083W, strain WHI5, stronger effect = lower value 1.01 | locus YOR106W, strain vam3, stronger effect = lower value 1.02 | locus YOR136W, strain idh2, stronger effect = lower value 0.98 | locus YOR144C, strain elg1, stronger effect = lower value 0.997 | locus YOR184W, strain ser1, stronger effect = lower value 0.991 | locus YOR231W, strain MKK1, stronger effect = lower value 0.989 | locus YOR265W, strain rbl2, stronger effect = lower value 1.01 | locus YOR270C, strain vph1, stronger effect = lower value 0.973 | locus YOR290C, strain snf2, stronger effect = lower value 0.988 | locus YOR316C, strain cot1, stronger effect = lower value 0.989 | locus YPL051W, strain arl3, stronger effect = lower value 1.02 | locus YPL055C, strain LGE1, stronger effect = lower value 1 | locus YPL078C, strain atp4, stronger effect = lower value 1.03 | locus YPL106C, strain sse1, stronger effect = lower value 0.946 | locus YPL240C, strain hsp82, stronger effect = lower value 1.02 | locus YPL241C, strain CIN2, stronger effect = lower value 1 | locus YPL256C, strain CLN2, stronger effect = lower value 0.983 | locus YPR119W, strain clb2, stronger effect = lower value 0.99 | locus YPR141C, strain kar3, stronger effect = lower value 0.999 | locus YPR163C, strain tif3, stronger effect = lower value 1 | locus YPR167C, strain met16, stronger effect = lower value 0.996 | strain wtn01, stronger effect = lower value 0.997
